Screen size: about 2,200 compounds; about 530 (24%) were called active.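 How the source made its calls: active means inhibition above a set limit at one or more concentrations of the dose series; inactive means inhibition under that limit at every dose.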 A selection follows. Entries with a potency or affinity are not part of this list.
assay: nmpC-GFP reporter counter-screen in S. Typhimurium, dose response, counter-screen for PhoP regulon inhibitor project, Salmonella Typhimurium, GFP fluorescence (AID 2401); settings: 4 h; series mostly up to 150 µM; inhibition: at the top concentration;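 further: S. typhimurium with Mg-insensitive nmpC-GFP reporter grown at 10 µM Mg2+; drop in reporter fluorescence reflects general culture growth inhibition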

| SMILES | inhibition |
| --- | --- |
| CCCCOC(=O)CCNc1n[nH]c(=O)[nH]c1=O | 3.71% (inactive) |
| CN1CCN(S(=O)(=O)c2ccc(N)cc2)CC1 | -16.2% (inactive) |
| O=C(NCc1ccccn1)Nc1cccc(Cl)c1 | -24.5% (inactive) |
| Cn1c(N)c(C(=O)COC(=O)C2CCCCC2)c(=O)n(C)c1=O | -15.7% (inactive) |
| C#CCOc1ccc(Cl)cc1/C=N/O | 13.5% (inactive) |
| CC(C)CNC(=O)c1ccc(COc2ccc(Cl)cc2Cl)o1 | -4.89% (inactive) |
| CCCCN(C(=O)NC(=O)Nc1nc2ccc(OC)cc2s1)S(C)(=O)=O | 14.3% (inactive) |
| Cc1ccc2nc(SCC(=O)c3c(C)[nH]c4ccccc34)[nH]c2c1 | 30.9% (inactive) |
| CN(CCO)Cc1csc2ccc(Br)cc12 | -7.08% (inactive) |
| CCNC(=O)NC1(C(=O)Nc2ccc3c(c2)OCCO3)CCCCC1 | -29.3% (inactive) |
| CC1=CC(C)(C)n2c(O)c(C3=NC(=S)NC3=O)c3cc(OC(=O)c4cccc5ccccc45)cc1c32 | -11.6% (inactive) |
| CCOC(=O)C1CCCN(S(=O)(=O)c2ccc(Br)c(OC)c2)C1 (centres undefined) | 0.83% (inactive) |
| O=C(CCc1ccccc1)Nc1nc2ccc(S(=O)(=O)N3CCOCC3)cc2s1 | 25.6% (inactive) |
| O=C(c1ccc2nc(N3CCOCC3)sc2c1)N1CCC(Cc2ccccc2)CC1 | -16.1% (inactive) |
| CN1CCN(S(=O)(=O)c2ccc(-c3ccccc3)cc2)CC1 | -28.3% (inactive) |
| CCC1C2CN(C(C)=O)CC=C2C(C#N)=C(N)C1(C#N)C#N (centres undefined) | 3.63% (inactive) |
| Cc1cc(NCCN2CCOCC2)n2ncc(-c3ccccc3)c2n1 | -15.6% (inactive) |
| CN(C)CCNc1nc(-c2ccccc2)nnc1C(F)(F)F | -3.73% (inactive) |
| Nc1c(-c2ccccc2Cl)cnn1-c1cccc([N+](=O)[O-])c1 | -8.16% (inactive) |
| N#Cc1ccc(C(c2nnnn2CCc2ccccc2)N2CCCCCC2)cc1 (centres undefined) | -1.07% (inactive) |
| NC(=O)c1ccccc1NC(=O)/C=C/C(=O)O | -8.68% (inactive) |
| O=C(Cc1cccs1)Nc1nc2c(s1)CCCC2 | -24.8% (inactive) |
| COc1ccc([N+](=O)[O-])cc1N(CC(O)Cn1nnc2ccccc21)S(=O)(=O)c1ccc(C)cc1 (centres undefined) | -42.2% (inactive) |
| Cc1cccc(NC(=O)c2ccc(Cn3cc(C(F)(F)F)ccc3=O)cc2)c1 | 7.69% (inactive) |
| O=C(O)/C=C/C(=O)Nc1cccc(C(F)(F)F)c1 | -19.4% (inactive) |

| SMILES | inhibition |
| --- | --- |
| NS(=O)(=O)c1ccc(Nc2nc(-c3ccc(O)cc3)cs2)cc1 | -18.4% (inactive) |
| COCc1cc(C)nc(N2CCc3ccccc32)c1C#N | -22.8% (inactive) |
| O=C(CSc1nnc(Cc2ccccc2)o1)NCCc1ccccc1 | -24.4% (inactive) |
| CCn1c(=N)n(CC(O)c2ccccc2)c2ccccc21 (centres undefined) | -16% (inactive) |
| Cc1ccccc1OCCCCCn1ccnc1 | -17% (inactive) |
| C1=C(CCNc2ncnc3c2[nH]c2ccccc23)CCCC1 | 26.4% (inactive) |
| COc1ccc(C(=O)NCCC2=CCCCC2)cc1OC | 5.91% (inactive) |
| Cc1nc2ccccc2c(=O)n1/N=C/c1ccc(N(C)C)cc1 | -15.2% (inactive) |
| COc1cccc(Nc2nc(-c3sc(NC(=O)c4ccco4)nc3C)cs2)c1 | 25.7% (inactive) |
| O=C(NCCNS(=O)(=O)c1cccc(C(F)(F)F)c1)c1cc(OCC(F)(F)F)ccc1OCC(F)(F)F | -2.55% (inactive) |
| CCOC(=O)C1CCCN(C(=O)Cc2ccc(Cl)cc2)C1 (centres undefined) | -20.2% (inactive) |
| NC(=NCc1ccc2c(c1)OCO2)NC(=O)c1ccccc1 | 36.3% (inactive) |
| COc1ccc(-c2nc3ncccc3n2O)cc1 | -18.4% (inactive) |
| O=C(CSc1nccc(=O)[nH]1)N1c2ccccc2CCc2ccccc21 | 1.74% (inactive) |
| O=C(CSC1CC(=O)N(CCc2ccccc2)C1=O)Nc1cccc(Cl)c1 (centres undefined) | 9.92% (inactive) |
| COc1ccc(NC2=NC3(CCCCC3)N=C(N)N2)cc1 | -8.53% (inactive) |
| CC(C)c1ccc(NC(=O)Nc2cc3sccc3n2C)cc1 | 22.1% (inactive) |
| CCOC(=O)C1CCCN(C(=O)c2sc3nc(C)nc(N4CCOCC4)c3c2C)C1 (centres undefined) | -24.6% (inactive) |
| CCn1c(Cc2ccccc2)nnc1SCC(=O)Nc1nc(C)c(C)s1 | -12.1% (inactive) |
| OC1(c2cccc(C(F)(F)F)c2)CCN(c2ncnc3c2[nH]c2ccccc23)CC1 | 15.2% (inactive) |
| Cc1ccc(Oc2nnc(-c3ccccc3)c3ccccc23)cc1 | 3.31% (inactive) |
| O=C(CN1CCCc2ccccc21)N/N=C/c1c(O)ccc2ccccc12 | 38.1% (inactive) |
| NC(=O)c1oc2ccccc2c1NC(=O)CN1CCCCC1 | -2.53% (inactive) |
| Nc1ccc(S(=O)(=O)Nc2ccc(Cl)nn2)cc1 | 15.9% (inactive) |
| O=C(Nc1cccc(-c2cn3cccnc3n2)c1)c1ccco1 | -21.2% (inactive) |

| SMILES | inhibition |
| --- | --- |
| CCOCCCNC(=S)Nc1cc(C)cc(C)c1 | -3.38% (inactive) |
| O=C(CCNS(=O)(=O)c1cccc2nsnc12)Nc1ccc2c(c1)OCCO2 | -13.2% (inactive) |
| Cc1cc(C(C)c2ccccc2)c(O)c(CN2CCOCC2)c1C (centres undefined) | 16.5% (inactive) |
| c1ccc(COc2cccc(CN3CCN(c4ccccn4)CC3)c2)cc1 | -21.9% (inactive) |
| c1cncc(-c2nc(N3CCOCC3)c3ccccc3n2)c1 | -13.2% (inactive) |
| O=c1[nH]c(CN2CCCCC2)nc2ccccc12 | -18.8% (inactive) |
| CC1(C)CC(=O)C(/C=N/c2ncccc2C(=O)O)=C(O)C1 | -7.77% (inactive) |
| CCOC(=O)c1ccc(NC(=O)Nc2cc(C)on2)cc1 | -22.6% (inactive) |
| COc1ccc(NC2=NC(=S)N(c3cccc(C)c3)C23CCCCC3)cc1 | -30.8% (inactive) |
| CN(C)c1ccc(Nc2nc(-c3cccnc3)cs2)cc1 | 31% (inactive) |
| CCC(CC)NC(=O)COC(=O)c1ccc(OCC(=O)Nc2ccccc2OC)c(OC)c1 | -12.6% (inactive) |
| O=C(O)C1CCCN1S(=O)(=O)c1ccc2[nH]c(=O)c(=O)[nH]c2c1 (centres undefined) | -21.6% (inactive) |
| N=c1n(Cc2ccc(Cl)cc2)c2ccccc2n1CC(O)c1ccco1 (centres undefined) | 38.9% (inactive) |
| N=c1n(CCO)c2ccccc2n1Cc1ccc(Cl)cc1 | 10.3% (inactive) |
| N#CCC1c2ccccc2CCN1C(=O)Nc1ccc(Cl)cc1 (centres undefined) | -25.1% (inactive) |
| N/C(=N\c1nc2ccccc2o1)NC(=O)c1ccccc1F | -4.05% (inactive) |
| Cn1c(-c2ccc(N)cc2)nc2ccccc21 | -13.6% (inactive) |
| CCCCCOc1ccc(NC(=O)C(=O)NCCC2=CCCCC2)cc1 | -29% (inactive) |
| CN1/C(=C\C=N\NC(=O)c2ccccc2Br)C(C)(C)c2ccccc21 | 9.45% (inactive) |
| CN1/C(=C/C2CC(=O)N(c3cccc4ccccc34)C2=O)C(C)(C)c2ccccc21 (centres undefined) | 37.3% (inactive) |
| C=CCNC(=O)c1ccc(N(C)S(=O)(=O)c2ccc(OC)cc2)cc1 | -4.35% (inactive) |
| CC(=O)Nc1nc(-c2ccc(Cl)cc2)nc(C)c1C(C)=O | -23.7% (inactive) |
| COC(=O)c1ccccc1NC(=O)NCc1ccc2c(c1)OCO2 | -23.4% (inactive) |
| c1ccc(-c2cnn3nnnc3n2)cc1 | 1.88% (inactive) |

Source: PubChem BioAssay AID2401 (Southern Research Specialized Biocontainment Screening …, 2010)
